In PubChem BioAssay (NCI):
The panel holds about 83,000 compounds, 20% with a hit somewhere; the sample as a whole holds those more often.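 Values shown are percent growth following 48 h exposure of cells in 96-well plates to a single concentration of compound; below 10 was considered active.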 Unmarked numbers belong to inactive results. Activity calls are given as the source filed them.

Each compound was assayed on UACC-62 melanoma (assay: NCI-60 one-dose screen, 48 h (100 = growth as untreated, 0 = no growth, -100 = all killed)). Details: 10 µM unless noted.
Description: Growth inhibition of the UACC-62 human tumor cell line is measured as a screen for anti-cancer activity. Cells are grown in 96 well plates and exposed to the test compound for 48 hours. Compounds are tested at a single concentration, which is 10^-5 M for most compounds. The reported endpoint is percent growth (GI% or GIPRCNT), where numbers from 0 - 100% represent growth inhibition, and numbers from -100% - 0 represent cell death. For example, a value of 40 represents 60% growth inhibition. A value of 0 means no net growth occurred over the course of the experiment. A value of -40 indicates 40% of cells at the beginning of the experiment died by the end of the experiment. A value of -100 means all cells are dead at the end of the experiment.
NCI-60 Human Tumor Cell Lines Screen was performed using the standard one-dose NCI protocol, which is described in more detail at https://dtp.cancer.gov/discovery_development/nci-60/default.htm.
Compounds with GIPRCNT values below 10 were considered active. Activity score was based on GIPRCNT using the following formula: […]
Score is 0 for GIPRCNT values of 100 or above, 50 for GIPRCNT values of 0, and 100 for GIPRCNT values of -100.

Q: Which growth does the source give for `COc1ccc(CN2C(=O)C(Cl)=C(Nc3cccc(C(F)(F)F)c3)C2=O)cc1` here?
A: 58.1%

Q: Which growth does the source give for `CC1=C([Se]CC(OC(=O)CC[Se]c2ccccc2)C(=O)NCCCCCC(=O)OCc2ccccc2)C(=O)c2ccccc2C1=O` (stereo not given) here?
A: 41.6%

Q: Which growth does the source give for `C=C(C)[C@@H]1CC[C@]2(C(=O)NC3CCCCC3)CC[C@]3(C)[C@H](CC[C@@H]4[C@@]5(C)CCCNC(C)(C)[C@@H]5CC[C@]43C)[C@@H]12` here?
A: 11.7%

Q: `COC(=O)[C@]12CC[C@@H](C)[C@H](C)[C@@H]1C1=CC[C@@H]3[C@@]4(C)C(C=O)=C[C@@](C)(COC(=O)c5ccco5)[C@@H]4C(=O)C[C@@]3(C)[C@]1(C)CC2` was tested. Which growth did it give?
A: -23.8% (active)

Q: How did the growth turn out when `COCCN(C(=O)c1ccc(F)cc1F)c1c(N)n(Cc2ccccc2)c(=O)[nH]c1=O` was run?
A: 94.3%

Q: For `CC1OC(O[C@H]2/C=C/C=C/C=C/C=C/C=C/C=C/C=C/[C@H](C)[C@@H](O)[C@@H](C)[C@H](C)OC(=O)CC(O)CC(O)CCC(O)C(O)CC(O)C[C@]3(O)C[C@H](O)C(C(=O)O)C(C2)O3)C(O)[C@H](N)C1O` (stereo not given in full), which growth is on record?
A: -13% (active)

Q: `COc1ccc(/C=C/c2c(C(=O)/C=C/c3ccc(F)cc3)c(C)nc3ccccc23)cc1` was tested. Which growth did it give?
A: 46.8%

Q: With `N#Cc1c(N)nc2c(C#N)c(NC(=O)c3ccccc3)nn2c1-c1ccccc1` as the compound, how does the growth read?
A: 91.2%

Q: How did the growth turn out when `O=Cc1ccc(O)c2ncccc12` was run?
A: 45.1%

Q: With `O=c1c2cc(F)ccc2sc2c(NCCN3CCCCC3)nc3ccccc3c12` as the compound, how does the growth read?
A: 36.7%

Q: How did the growth turn out when `Cc1cc(/C=C\c2ccc3ccccc3[n+]2C)c(O)c2ncccc12` was run?
A: -26.5% (active)

Q: How did the growth turn out when `CC(C)(C)c1ccc(/C=C/C(=O)Nc2ccc(O)cc2)cc1` was run?
A: 55.1%

Q: Which growth does the source give for `O=C(Nc1cccc(C(F)(F)F)c1)Nc1cccc(C(F)(F)F)c1` here?
A: 10.6%

Q: For `CC1=C(SCCC(=O)OC(C[Se]C2=C(C)C(=O)c3ccccc3C2=O)C(=O)NCCCCCC(=O)OCc2ccccc2)C(=O)c2ccccc2C1=O` (stereo not given), which growth is on record?
A: 65.2%

Q: `COc1cc(C(=O)c2cc(C)c3[nH]c4ccc(Cl)cc4c3c2C)cc(OC)c1OC` was tested. Which growth did it give?
A: 42.6%

Q: Which growth does the source give for `O=C1Nc2ccccc2/C1=C/c1cn(C(=O)c2ccc(Cl)cc2)c2ccccc12` here?
A: 89.3%

Q: For `O=C(/C=C/c1ccc(Cl)nc1)c1ccc(Cl)cc1Cl`, which growth is on record?
A: 97.2%

Q: How did the growth turn out when `CCOC(=O)c1c(/C=C/C(=O)O)nc2ccccc2c1/C=C/c1ccccc1` was run?
A: 45.5%

Q: For `NCCCNc1nc2ccccc2c2c(=O)c3cccc(Cl)c3sc12`, which growth is on record?
A: 51.4%

Q: Which growth does the source give for `Cc1c(O)cc(-c2cnc(N/N=C\c3ccc(Cl)cc3)s2)c(O)c1C` here?
A: 81.6%

Q: How did the growth turn out when `Cc1ccc2c(c1)Sc1c(ccc3ccccc13)N2` was run?
A: 58.9%

Q: Which growth does the source give for `S=C(Cc1ccc2c(c1)CCCC2)N1CCOCC1` here?
A: 95.9%

Q: Which growth does the source give for `COc1ccc2nc(NNC(=O)c3cnccn3)c3cccn3c2c1` here?
A: -34.2% (active)

Q: With `CC(CN1CCCCC1)C(=O)c1ccccc1` (stereo not given) as the compound, how does the growth read?
A: 104%

Q: With `Cc1ccc(/C=C/c2c(C(=O)/C=C/c3ccc(Cl)cc3)c(C)nc3ccccc23)cc1` as the compound, how does the growth read?
A: -32.8% (active)

Q: With `Fc1c[c-]c(-c2ccccn2)c(F)c1.[CH3-].[Pt+2].c1ccc(P(C[PH+](c2ccccc2)c2ccccc2)c2ccccc2)cc1` as the compound, how does the growth read?
A: -18.7% (active)

Q: For `COc1ccc2cc(-c3cc(OC)c(OC)c(OC)c3)c(=O)oc2c1`, which growth is on record?
A: 42%

Q: `COC(=O)[C@H](CSC)N(C)C(=O)[C@@H]1CSSC[C@@H](NC(=O)c2nc3ccccc3cc2O)C(=O)NCC(=O)N1C` was tested. Which growth did it give?
A: 60%

Q: Which growth does the source give for `N#Cc1c(N2CCNCC2)nc2sc3cc(Cl)c(Cl)cc3n2c1=N` here?
A: 82.6%

Q: `c1ccc2cc3nc4cc5ccccc5cc4nc3cc2c1` was tested. Which growth did it give?
A: 96.5%

Q: With `COc1ccccc1CNCCCN1C(=O)c2ccc3c4c(ccc(c24)C1=O)C(=O)N(CCCNCCCCN)C3=O` as the compound, how does the growth read?
A: -60.1% (active)

Q: How did the growth turn out when `COc1cccc(-c2nc3sccn3c2-c2ccnc(NCCNS(=O)(=O)c3cccc(F)c3)c2)c1` was run?
A: -17.9% (active)

Q: Which growth does the source give for `Cc1c2c(c(C)c3c1oc1cc(O)ccc13)C(=O)N(CCN1CCCCC1)C2=O` here?
A: 99.2%

Q: With `CC/C=C\C[C@H](O)C/C=C1/C(=O)C=C[C@@H]1C/C=C\CCCCO` as the compound, how does the growth read?
A: -23.3% (active)

Q: How did the growth turn out when `COc1cc2c(cc1-c1c(C)noc1C)ncc1nc(C3CCCCC3)n(C3CCC(OC(F)F)CC3)c12` (stereo not given) was run?
A: 22.3%

Q: For `O=C(O)c1ccc2c(c1)CCC2`, which growth is on record?
A: 113%

Q: With `CC(=O)OC1CCC2(C)C(=CC3C4CCC(=O)C4(C)CCC32)C1` (stereo not given) as the compound, how does the growth read?
A: 101%

Q: `CN1CCN(C(=O)c2c3c(n4ccccc24)C(=O)c2ncccc2C3=O)CC1` was tested. Which growth did it give?
A: 39.3%

Q: How did the growth turn out when `c1ccc2c(c1)nc(CN1CCOCC1)n1cc(N3CCCC3)nc21` was run?
A: 100%

Q: How did the growth turn out when `O=C(Nc1ccccc1Cl)Oc1ccc(-c2ccccc2)cc1` was run?
A: 89%
